Experimental data: PubChem BioAssay (NCI)
Compounds without any hit were thinned out: in the full panel of roughly 83,000, 20% have a hit.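 Cells were grown in 96-well plates and exposed to the test compound at a single concentration for 48 hours; results are reported as percent growth, with values below 10 considered active.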 Active and inactive are the calls of the source.

Columns and labels:
Assay in all cases: NCI-60 one-dose screen, 48 h (100 = growth as untreated, 0 = no growth, -100 = all killed)
Conditions in all cases: 10 µM unless noted
DU-145 prostate = system: DU-145 prostate
K-562 leukemia = system: K-562 leukemia
MALME-3M melanoma = system: MALME-3M melanoma
MDA-MB-231 breast = system: MDA-MB-231 breast
RXF 393 renal = system: RXF 393 renal
SF-268 CNS = system: SF-268 CNS
SF-295 CNS = system: SF-295 CNS
SF-539 CNS = system: SF-539 CNS
UACC-257 melanoma = system: UACC-257 melanoma
M14 melanoma = system: M14 melanoma
HCT-15 colon = system: HCT-15 colon
HT29 colon = system: HT29 colon
SNB-75 CNS = system: SNB-75 CNS
SNB-19 CNS = system: SNB-19 CNS
U251 CNS = system: U251 CNS
PC-3 prostate = system: PC-3 prostate
SK-MEL-5 melanoma = system: SK-MEL-5 melanoma
UACC-62 melanoma = system: UACC-62 melanoma
LOX IMVI melanoma = system: LOX IMVI melanoma
SK-MEL-28 melanoma = system: SK-MEL-28 melanoma

Measured: growth

CC[C@]12C=CCN3CC[C@@]4(c5ccc(OC)cc5N(C)[C@H]4[C@@](O)(C(=O)OC)[C@@H]1OC(=O)CCC(=O)O[C@H]1CC[C@H]4[C@@H]5CCC6=CC(=O)CC[C@@H]6[C@H]5CC[C@]14C)[C@@H]32
inactive: DU-145 prostate 26% [100 µM] | SF-268 CNS 31.9% [100 µM] | UACC-257 melanoma 14.8% [100 µM] | HCT-15 colon 14.5% [100 µM] | SNB-19 CNS 21.7% [100 µM] | U251 CNS 10.8% [100 µM] | PC-3 prostate 11.3% [100 µM]
active: K-562 leukemia 7.54% [100 µM] | MALME-3M melanoma -16.4% [100 µM] | MDA-MB-231 breast -39.4% [100 µM] | RXF 393 renal -27.5% [100 µM] | SF-295 CNS 4.5% [100 µM] | SF-539 CNS -40.4% [100 µM] | M14 melanoma 1.67% [100 µM] | HT29 colon -21.8% [100 µM] | SNB-75 CNS -27.2% [100 µM] | SK-MEL-5 melanoma -95.3% [100 µM] | UACC-62 melanoma -53.8% [100 µM] | LOX IMVI melanoma -29.5% [100 µM] | SK-MEL-28 melanoma -7.77% [100 µM]

COc1ccc(C2NC(=O)C(C#N)c3c2sc2c(F)cccc32)cc1 (stereo not given)
inactive: DU-145 prostate 67.8% | K-562 leukemia 14.1% | MALME-3M melanoma 47.2% | MDA-MB-231 breast 71.2% | RXF 393 renal 55.9% | SF-268 CNS 62% | SF-295 CNS 30.5% | SF-539 CNS 39.5% | UACC-257 melanoma 63.9% | M14 melanoma 33.3% | HCT-15 colon 33.6% | HT29 colon 50.5% | SNB-75 CNS 13.6% | SNB-19 CNS 42.7% | U251 CNS 47.3% | PC-3 prostate 52.4% | SK-MEL-5 melanoma 60.6% | UACC-62 melanoma 36.4% | LOX IMVI melanoma 45.6% | SK-MEL-28 melanoma 52.6%

CC1Cc2ccc(OCCN(C)C)cc2C1=O (stereo not given)
inactive: DU-145 prostate 107% | K-562 leukemia 100% | MALME-3M melanoma 108% | MDA-MB-231 breast 112% | RXF 393 renal 110% | SF-268 CNS 103% | SF-295 CNS 99.6% | SF-539 CNS 99.5% | UACC-257 melanoma 80% | M14 melanoma 99.4% | HCT-15 colon 108% | HT29 colon 98.5% | SNB-75 CNS 98% | SNB-19 CNS 106% | U251 CNS 89.5% | PC-3 prostate 89.9% | SK-MEL-5 melanoma 91.6% | UACC-62 melanoma 105% | LOX IMVI melanoma 96.4% | SK-MEL-28 melanoma 103%

Oc1c(CNCCNCc2cc(Cl)cc(Cc3ccccc3)c2O)cc(Cl)cc1Cc1ccccc1
active: MALME-3M melanoma 8.23% | SF-295 CNS 0.247% | SF-539 CNS 2.22% | M14 melanoma 2.36% | SNB-19 CNS 2.51% | SK-MEL-5 melanoma -13.2% | UACC-62 melanoma -11.5% | LOX IMVI melanoma 4.57%
inactive: DU-145 prostate 24.2% | K-562 leukemia 13.2% | MDA-MB-231 breast 36.2% | RXF 393 renal 17.6% | SF-268 CNS 18.6% | UACC-257 melanoma 16% | HCT-15 colon 25.7% | HT29 colon 30.6% | SNB-75 CNS 28.4% | U251 CNS 17% | PC-3 prostate 40.9% | SK-MEL-28 melanoma 19.5%

CCN(CC)CC(C)Nc1ccc(C)c2sc3ccccc3c(=O)c12 (stereo not given)
active: UACC-257 melanoma 0.527% | M14 melanoma 3.81% | SK-MEL-5 melanoma -68.1% | UACC-62 melanoma 3.87%
inactive: DU-145 prostate 82% | K-562 leukemia 44.2% | MALME-3M melanoma 65.2% | MDA-MB-231 breast 28.7% | RXF 393 renal 39.5% | SF-268 CNS 58.9% | SF-295 CNS 76.2% | SF-539 CNS 44.2% | HCT-15 colon 32.5% | HT29 colon 26.8% | SNB-75 CNS 40.3% | SNB-19 CNS 53.8% | U251 CNS 37.4% | PC-3 prostate 47.6% | LOX IMVI melanoma 23.3% | SK-MEL-28 melanoma 38.9%

CCCN1CC(c2ccc(OC)c(OC)c2)=C(c2cn(C(=O)OCC)c3ccccc23)C1=O
inactive: DU-145 prostate 71.9% | K-562 leukemia 13.3% | MALME-3M melanoma 51.6% | MDA-MB-231 breast 43.3% | SF-268 CNS 58.2% | SF-295 CNS 32.4% | SF-539 CNS 28.1% | UACC-257 melanoma 90.1% | M14 melanoma 70.4% | HCT-15 colon 25.9% | HT29 colon 14.5% | SNB-19 CNS 50.3% | U251 CNS 46.7% | PC-3 prostate 32.4% | SK-MEL-5 melanoma 22.9% | UACC-62 melanoma 18.3% | LOX IMVI melanoma 49.6% | SK-MEL-28 melanoma 73.1%
active: RXF 393 renal -0.611% | SNB-75 CNS -14.1%

COc1ccc(-c2cc(-c3ccccc3)nc(SCCCCCC(=O)NO)n2)cc1
inactive: DU-145 prostate 61.2% | K-562 leukemia 26.4% | MALME-3M melanoma 21.5% | MDA-MB-231 breast 59.2% | RXF 393 renal 39.2% | SF-268 CNS 98.9% | SF-295 CNS 60.4% | SF-539 CNS 68.1% | UACC-257 melanoma 36.5% | M14 melanoma 52% | HCT-15 colon 78.1% | HT29 colon 23% | SNB-75 CNS 44.1% | SNB-19 CNS 70.5% | U251 CNS 56.4% | PC-3 prostate 70.7% | SK-MEL-5 melanoma 33.2% | UACC-62 melanoma 26.2% | LOX IMVI melanoma 59.2% | SK-MEL-28 melanoma 49.3%

Cc1cc(N2CCCCCC2)nc(N2CCN(CC(=O)Nc3ccc4c(ccn4Cc4ccccc4)c3)CC2)n1
inactive: DU-145 prostate 70.7% | K-562 leukemia 12.1% | MALME-3M melanoma 50.9% | MDA-MB-231 breast 54.6% | SF-268 CNS 71.2% | SF-295 CNS 20.4% | SF-539 CNS 55.7% | UACC-257 melanoma 61.3% | M14 melanoma 15.6% | HCT-15 colon 30.8% | SNB-75 CNS 69.6% | SNB-19 CNS 67.3% | U251 CNS 39.2% | PC-3 prostate 29% | SK-MEL-5 melanoma 46.9% | UACC-62 melanoma 49.2% | LOX IMVI melanoma 44.1% | SK-MEL-28 melanoma 51.8%
active: RXF 393 renal 6.02% | HT29 colon 6.45%

Cc1cc(-c2ccc(N=Nc3c(S(=O)(=O)O)cc4cc(S(=O)(=O)O)cc(N)c4c3O)c(C)c2)ccc1N=Nc1cc(S(=O)(=O)O)c2ccccc2c1O
inactive: DU-145 prostate 112% | K-562 leukemia 98% | MALME-3M melanoma 89% | MDA-MB-231 breast 92.4% | RXF 393 renal 107% | SF-268 CNS 95.6% | SF-295 CNS 103% | SF-539 CNS 88.4% | UACC-257 melanoma 97.7% | M14 melanoma 101% | HCT-15 colon 104% | HT29 colon 100% | SNB-75 CNS 98.5% | SNB-19 CNS 94.4% | U251 CNS 99.5% | PC-3 prostate 96.9% | SK-MEL-5 melanoma 100% | UACC-62 melanoma 93.6% | LOX IMVI melanoma 106% | SK-MEL-28 melanoma 107%

Cc1nn(-c2ccccc2)c(N2CCOCC2)c1-c1nc2ccc([N+](=O)[O-])cc2[nH]1
inactive: DU-145 prostate 98.4% | K-562 leukemia 88.4% | MALME-3M melanoma 105% | MDA-MB-231 breast 109% | RXF 393 renal 113% | SF-268 CNS 89.7% | SF-295 CNS 99.8% | SF-539 CNS 109% | UACC-257 melanoma 106% | M14 melanoma 108% | HCT-15 colon 91.5% | HT29 colon 113% | SNB-75 CNS 95.7% | SNB-19 CNS 103% | U251 CNS 102% | PC-3 prostate 112% | SK-MEL-5 melanoma 95.7% | UACC-62 melanoma 83.4% | LOX IMVI melanoma 92.1% | SK-MEL-28 melanoma 102%

O=C1CC(c2ccc3c(c2)OCO3)Nc2ccccc21 (stereo not given)
active: DU-145 prostate 7.64% | RXF 393 renal -22% | SF-295 CNS 4.53% | SF-539 CNS 0.134% | M14 melanoma -15.8% | HT29 colon 4.29% | SNB-75 CNS 7.16%
inactive: K-562 leukemia 12.4% | MALME-3M melanoma 46% | MDA-MB-231 breast 38.9% | SF-268 CNS 43.1% | UACC-257 melanoma 42.3% | HCT-15 colon 22% | SNB-19 CNS 33.2% | U251 CNS 15% | PC-3 prostate 16.8% | SK-MEL-5 melanoma 18.9% | UACC-62 melanoma 20.1% | LOX IMVI melanoma 37.4% | SK-MEL-28 melanoma 47.5%

c1ccc(-c2n[nH]c(-c3ccccn3)n2)nc1
inactive: DU-145 prostate 133% | K-562 leukemia 104% | MALME-3M melanoma 107% | MDA-MB-231 breast 116% | RXF 393 renal 95.7% | SF-268 CNS 140% | SF-295 CNS 98.1% | SF-539 CNS 106% | UACC-257 melanoma 106% | M14 melanoma 111% | HCT-15 colon 96.4% | HT29 colon 108% | SNB-75 CNS 101% | SNB-19 CNS 99.5% | U251 CNS 110% | PC-3 prostate 94.4% | SK-MEL-5 melanoma 102% | UACC-62 melanoma 104% | LOX IMVI melanoma 115% | SK-MEL-28 melanoma 149%

N#C/C(C(=O)c1ccccc1)=C1/C(=O)Nc2ccccc21
inactive: DU-145 prostate 105% | K-562 leukemia 88.6% | MALME-3M melanoma 108% | MDA-MB-231 breast 93.2% | RXF 393 renal 113% | SF-268 CNS 95.7% | SF-295 CNS 98.5% | SF-539 CNS 97.3% | UACC-257 melanoma 95.4% | M14 melanoma 35.6% | HCT-15 colon 106% | HT29 colon 102% | SNB-75 CNS 66.9% | SNB-19 CNS 98.8% | U251 CNS 103% | PC-3 prostate 97.6% | SK-MEL-5 melanoma 95.6% | UACC-62 melanoma 94.6% | LOX IMVI melanoma 104% | SK-MEL-28 melanoma 113%

Cc1cc(C)c(-c2cc(O)c(-c3c(C)cc(C)cc3C)cc2O)c(C)c1
inactive: DU-145 prostate 20.3% | MALME-3M melanoma 54.9% | MDA-MB-231 breast 51.5% | RXF 393 renal 18% | SF-268 CNS 55.3% | SF-295 CNS 30.2% | UACC-257 melanoma 73.8% | M14 melanoma 20.7% | HCT-15 colon 23.6% | SNB-19 CNS 45.9% | U251 CNS 25.2% | PC-3 prostate 43.2% | SK-MEL-5 melanoma 25.5% | UACC-62 melanoma 34.2% | LOX IMVI melanoma 41.8% | SK-MEL-28 melanoma 42.8%
active: K-562 leukemia 8.34% | SF-539 CNS -25.8% | HT29 colon 8.84% | SNB-75 CNS -10.3%
